Results: ChEMBL document CHEMBL1201862, “PubChem BioAssay data set” (2004)
These assays gave more results; the selection is not random.

The molecules below were run against T1, Protein RecA (Mycobacterium tuberculosis) (UniProt P9WHJ3) (assay: M. tuberculosis H37Rv growth inhibition, dose response, strain H37Rv (AID 489010);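 further: whole Mycobacterium tuberculosis cells grown in culture and not purified RecA protein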).
T1 sequence (whole entry): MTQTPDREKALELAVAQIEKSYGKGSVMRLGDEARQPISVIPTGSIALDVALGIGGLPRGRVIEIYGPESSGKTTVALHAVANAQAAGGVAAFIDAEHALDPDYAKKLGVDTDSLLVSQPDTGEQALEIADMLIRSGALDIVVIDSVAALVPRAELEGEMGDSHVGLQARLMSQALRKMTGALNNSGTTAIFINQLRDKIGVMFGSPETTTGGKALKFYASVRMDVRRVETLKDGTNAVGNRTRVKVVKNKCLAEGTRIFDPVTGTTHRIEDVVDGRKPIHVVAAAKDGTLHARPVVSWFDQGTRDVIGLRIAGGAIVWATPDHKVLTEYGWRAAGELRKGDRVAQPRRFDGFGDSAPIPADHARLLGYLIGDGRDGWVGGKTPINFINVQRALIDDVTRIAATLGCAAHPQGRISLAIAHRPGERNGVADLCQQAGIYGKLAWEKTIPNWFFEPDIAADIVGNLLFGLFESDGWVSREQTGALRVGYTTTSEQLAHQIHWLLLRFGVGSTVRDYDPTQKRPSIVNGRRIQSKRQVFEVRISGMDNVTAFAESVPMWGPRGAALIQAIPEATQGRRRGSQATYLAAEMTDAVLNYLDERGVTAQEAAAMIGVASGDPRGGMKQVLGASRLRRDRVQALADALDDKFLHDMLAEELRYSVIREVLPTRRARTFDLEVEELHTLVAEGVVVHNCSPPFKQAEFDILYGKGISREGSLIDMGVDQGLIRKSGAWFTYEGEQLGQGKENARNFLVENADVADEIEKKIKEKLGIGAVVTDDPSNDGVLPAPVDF
Format: functional

Structure (SMILES) | IC90
Cc1nc2c(=O)n(C)c(=O)nc-2n(C)n1 | 4.19 µM (active)
Cc1ccc(N(NC(=O)C(O)(c2ccccc2)c2ccccc2)C(=O)CCl)cc1 | 27.4 µM (active)
COc1cccc(N(C(=O)CCl)C(C(=O)NCCc2ccccc2)c2cccs2)c1 (stereo not drawn) | 32 µM (active)
O=C(NC1CCCCC1)C(c1cccnc1)N(C(=O)CCl)c1cccc(Cl)c1 (stereo not drawn) | 28 µM (active)
CN(C1=C(NC(=O)c2ccccc2)C(=O)c2ccccc2C1=O)C1CCS(=O)(=O)C1 (stereo not drawn) | > 100 µM (active)
CC(NC(=O)COC(=O)c1cc(NS(=O)(=O)c2ccc(Cl)c([N+](=O)[O-])c2)ccc1O)C1CC2CCC1C2 (stereo not drawn) | > 100 µM (active)
CN1C(=O)C(=C2CC(c3ccccc3)N(C(=O)CCl)N2)C(=O)N(C)C1=O (stereo not drawn) | > 100 µM (active)
O=C(NC(N=C(S)Nc1ccc(Cl)cc1Cl)C(Cl)(Cl)Cl)c1cccc([N+](=O)[O-])c1 (stereo not drawn) | 15.2 µM (active)
CCCCCCCCCCn1c2c(c(=N)c3c1CCC3)CCC2 | 3.39 µM (active)
C=CCOc1ccccc1CN(C(=O)CCl)c1ccc2c(c1)OCO2 | 8.42 µM (active)
Cn1nc(-c2ccc(Cl)cc2)nc2c(=O)n(C)c(=O)nc1-2 | 20 µM (active)
COC(=O)c1sc(-c2ccc(Cl)cc2)cc1NC(=O)/C=C/C(=O)O | > 100 µM (active)
Cc1ccc2c(c1)c1c3n2CCN(C(=O)CCl)C3CCC1 (stereo not drawn) | 8.43 µM (active)
O=C(CCl)N(c1ccc(Cl)cc1)c1c[nH]c2ccccc12 | 4.5 µM (active)
Cc1ccc(Sc2ccc(NC(=O)CCl)cc2)cc1C | 52.4 µM (active)
O=C1NC(=S)N(C2CCCCC2)C(=O)/C1=C/NNC(=O)c1ccccc1O | > 100 µM (active)
COc1ccc2nc(C)cc(Sc3nc4ccccc4s3)c2c1 | > 100 µM (active)

Structure (SMILES) | IC90
COC(=O)c1sc(-c2ccc(C(C)(C)C)cc2)cc1NC(=O)/C=C/C(=O)O | 42.7 µM (active)
COC(=O)c1c(C)oc2ccc(N(C(=O)c3ccncc3)S(=O)(=O)c3ccc4ccccc4c3)cc12 | > 100 µM (active)
Cc1ccc(Sc2ccc(NC(=O)CCl)cc2)c(C)c1 | 66.3 µM (active)
O=C(OCn1ncc(Cl)c(Cl)c1=O)c1ccccc1Cl | > 100 µM (active)
Cn1nc(-c2ccccn2)nc2c(=O)n(C)c(=O)nc1-2 | 22.3 µM (active)
CCN(CC)CCNC(=O)c1ccc2c(c1NCCO)C(=O)c1ccccc1C2=O | > 100 µM (active)
Cc1cc(Br)c2c(c1)/C(=C/C(=O)c1cccs1)C(=O)N2 | > 100 µM (active)
Cc1ccc(-n2nnc3c(SCC(=O)NCC4CCCO4)ncnc32)cc1 (stereo not drawn) | > 100 µM (active)
CC(=O)n1cc(N(C(=O)CCl)c2ccc(C)cc2)c2ccccc21 | 5.03 µM (active)
COc1ccc(N(C(=O)CCl)C(C(=O)NCCc2ccccc2)c2cccs2)cc1 (stereo not drawn) | 22.9 µM (active)
Cc1ccc(CS(=O)(=O)c2ncc(Cl)c(C(=O)Nc3nnc(C(C)C)s3)n2)cc1 | > 100 µM (active)
COc1cc2c(cc1OC)C(c1cc(Br)ccc1F)N(C(=O)CCl)CC2 (stereo not drawn) | 12.1 µM (active)
COc1cc2c(cc1OC)-c1c(OC)c(OC)cc3c1C(C2)N(C)CC3 (stereo not drawn) | 40.2 µM (active)
COc1ccc(C(=O)c2c(C(F)(F)F)oc3c2C(=O)c2ccccc2C3=O)cc1OC | 13.8 µM (active)
O=C(OCn1ncc(Cl)c(Cl)c1=O)c1cccc(C(F)(F)F)c1 | > 100 µM (active)
CC(CCc1ccccc1)NC(=O)COC(=O)c1cc(NS(=O)(=O)c2ccc(Cl)c([N+](=O)[O-])c2)ccc1O (stereo not drawn) | > 100 µM (active)
